LASV entry inh – inhibitors of Lassa virus binding or cell entry; Lassa virus pseudotype entry inhibition, cell reporter; Potency, µM (highest dose often 37.9 µM), inactives show top-dose activity change, negative = inhibition, hits mostly inhibitors; actives 1.2% (n = 300,000); calls by dose curve; tested in HEK293 cells; note: potency is the fitted concentration of half-maximal effect; % is set by controls: 0 for no effect and ±100 for the full control effect; nearly all actives have a fitted effect of over 50% in size
Cycloheximide cs – counter-screen for Shiga toxin inhibitors: cycloheximide protein synthesis inhibition; max response, %; cell reporter, cycloheximide protein synthesis inhibition counterscreen; actives 12% (n = 300,000); in the data active = max response mostly above about 13%, no sharp cut-off; inactive = mostly below about 14%; note: read at 38.3 µM for the half of the compounds with a filed dose; 0% is about no effect
Pf growth 48h – inhibits P. falciparum growth in the first generation, 48 h | P. falciparum luciferase growth in erythrocytes, 48 h | Potency, µM (highest dose often 28.7 µM), for the others: top-dose activity change, negative = inhibition, actives largely listed as inhibitors | actives 5.9% (n = 310,000); note: potency is the fitted concentration of half-maximal effect; % is set by controls: 0 for no effect and ±100 for the full control effect
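Cell-based growth assay: transgenic P. falciparum expressing firefly luciferase, cultured in red cells within RPMI 1640 containing 0.5% w/v Albumax, 24 mM bicarbonate and gentamycin. A drop in luciferase activity indicates inhibition.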
Shiga inhibitor – inhibitors of Shiga toxin in Vero cells | Vero cells, Shiga toxin protein synthesis inhibition reporter | inhibition, % at 38.7 µM | actives 9.2% (n = 290,000) | AID 2315; in the data active = inhibition mostly above about 28%, no sharp cut-off; inactive = mostly below about 43%; note: 0% is about no effect
MARV entry inh – Marburg virus entry inhibition | Potency, µM (doses to about 37.8 µM), inactives show at the top dose activity change, negative = inhibition, actives largely listed as inhibitors | actives 1.8% (n = 300,000) | Marburg virus pseudotyped entry inhibition, cell reporter | AID 540276; calls by dose curve; tested in HEK293 cells; note: potency is the fitted concentration of half-maximal effect; % is set by controls: 0 for no effect and ±100 for the full control effect
Pf growth 96h – P. falciparum growth inhibition at 96 hour, primary screen for plastid delayed-death inhibitors | P. falciparum luciferase reporter growth, 96 h | Potency, µM (top dose mostly 28.7 µM), inactives show at the highest dose activity change, negative = inhibition, usual class: inhibitors | actives 6.9% (n = 320,000) | AID 504834; note: potency is the fitted concentration of half-maximal effect; % is set by controls: 0 for no effect and ±100 for the full control effect
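Compounds incubated with erythrocytes infected by luciferase-expressing P. falciparum (2% hematocrit, 0.05% parasitemia final) for 96 hours, 37 C in 5% CO2. Growth inhibition scored as decreased luciferase luminescence.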
* = called active by the depositor; ? = inconclusive; . = not tested or not shown; [ ] = remark or other dose. Most compounds without a hit are left out; they make up all but 19% or so of the library. Unless noted, calls come from the whole dose curve; as a rule, active = well fitted inhibition curve with a large enough effect; inconclusive = small, poorly fitted or top-dose-only effect, or another doubt; inactive = no such curve, though single readings can be large or run the other way.

SMILES	LASV entry inh	Cycloheximide cs	Pf growth 48h	Shiga inhibitor	MARV entry inh	Pf growth 96h
CN1C(=O)[C@H]2[C@@H](C3CC3)N3C(=O)CN(CCO)C(=O)[C@@]3(Cc3ccccc3)[C@H]2C1=O	.	-2	11%	-5	.	40%
CC(C)N=C(NC#N)SCc1ccc(Br)cc1	5%	-1	?	-4	-9%	13µM*
Cc1nnc2sc(SCC(=O)Nc3ccc(Br)cc3)nn2c1=O	8%	1	?	-6	-1%[46.1 µM]	?
Cc1ccc(C(=O)Nc2ccc(S(=O)(=O)O)c3cc(S(=O)(=O)O)cc(S(=O)(=O)O)c23)cc1NC(=O)c1cccc(NC(=O)Nc2cccc(C(=O)Nc3cc(C(=O)Nc4ccc(S(=O)(=O)O)c5cc(S(=O)(=O)O)cc(S(=O)(=O)O)c45)ccc3C)c2)c1	8.9µM*	.	2%	.	3.1µM*	-12%
c1ccc(-c2nc(N3CCCCCC3)c3ccccc3n2)nc1	4µM*	-2	0.83µM*	-5	?	.
Cc1ccc(S(=O)(=O)N2CCOCC2)cc1C(=O)Nc1nc2ccccc2[nH]1	13%	18*	?	13	6%	-92%
COc1ccc(CNC(=O)C2CCN(C(=O)N3CC(C)Oc4ccc(C)cc43)CC2)cc1 (stereo not drawn)	-2%[46.1 µM]	.	.	.	.	.
CCc1cc2c(=O)n(-c3ccc(C)cc3)cnc2s1	-7%	53*	370%	74*	?	?
CCCn1c(N)c(N(CCOC)C(=O)c2ccc(S(=O)(=O)N3CCOCC3)cc2)c(=O)[nH]c1=O	-8%	.	.	.	0%	.
COc1cc(NC(=O)CN2C(=O)c3ccccc3Sc3ccc(C(=O)N4CCOCC4)cc32)cc(OC)c1OC	15%	-1	6.6µM*	8	-1%[46.1 µM]	?
Cc1[nH]c2ccccc2c1C(=O)C(C)OC(=O)c1ccc([N+](=O)[O-])o1 (stereo not drawn)	.	3	3.3µM*	16	-2%[46.1 µM]	?
Cc1cc2ccccc2n1-c1ccc(C(=O)N2CCC(C(=O)NCc3ccc(Cl)cc3)CC2)s1	-28%[46.1 µM]	.	.	.	.	.
Cc1cc(C(=O)CSc2nnc(-c3ccc(F)cc3)o2)c(C)n1CC1CCCO1 (stereo not drawn)	-16%	10	-6%	15	-6%	13µM*
COCCn1c(C(C)C)nc2oc3ccccc3c(=O)c2c1=O	-17%	8	-25%	-3	-8%	?
O=C(Nc1nnc(SCC(=O)N2CCOCC2)s1)C1CC(=O)N(c2ccc(F)cc2)C1 (stereo not drawn)	.	-2	?	-3	.	?
Cc1ccc2c(C)c3ccc4ccccc4c3c[n+]2c1	-27%	.	.	.	?	.
CCOC(=O)Cc1csc(NC(=O)/C=C/c2ccc(Cl)cc2)n1	.	23*	52%	59*	.	?
CCCN1C(=O)c2ccccc2NC1c1ccc(OC)cc1O (stereo not drawn)	1.6µM*	-2	?	-5	?	.
Cc1nccn1-c1cc(C(C)(C)C)nc2c(-c3ccccc3)cnn12	3%	8	18%	15	7%	-12%
COc1ccccc1C(=O)NC(=O)COC(=O)CCOc1ccc(C)cc1	-8%	.	?	.	?	1%
O=C(NCCN1CCCCC1)Nc1ccc(Cl)cc1	0%[46.1 µM]	-2	-10%	17	-2%[46.1 µM]	?
COc1cc2[nH]c3c(=O)n4c(nc3c2cc1OC)SCCC4	?	25*	102%	31*	?	3%
O=C(CCc1ccccc1)NNC(=O)c1ccccc1Cl	20%[46.1 µM]	-4	?	.	?	2.9µM*
Cc1cc(C)nc(NC(=O)Nc2ccc(F)cc2F)n1	.	13*	36%	17	.	92%
COc1ccccc1Nc1nc(-c2ccccc2Cl)c2cc(Br)ccc2n1	-13%[46.1 µM]	.	.	.	.	.
SMILES	LASV entry inh	Cycloheximide cs	Pf growth 48h	Shiga inhibitor	MARV entry inh	Pf growth 96h
COC(=O)C1=C(C)N(Cc2ccccc2)C(=NCCc2c[nH]c3ccccc23)N[C@H]1c1cccc(C(F)(F)F)c1	.	-2	?	6	.	13µM*
O=C(Cc1c[nH]c2ccccc12)Nc1nc2ccccc2[nH]1	17%	26*	19%	74*	-22%	?
O=C(NCc1ccco1)/C(=C/C=C\c1ccccc1)NC(=O)c1ccc(Br)o1	?	3	?	15	?	20%
Cc1ccc(-n2sc3ccccc3c2=O)cc1	?	18*	4.1µM*	31	3.2µM*	-19%
O=C(Cc1c[nH]c2ccccc12)NCc1ccncc1	15%[46.1 µM]	-1	8%	-6	4%[46.1 µM]	2%
COc1cnn(Cc2ccccc2)c(=O)c1SCc1ccccc1	4%	-4	1%	-4	11%	-19%
Cc1nc(-n2nc(C)c(Cc3ccc(Cl)cc3)c2C)sc1C(=O)N1CCCCC1C (stereo not drawn)	7%[46.1 µM]	.	.	.	4%[46.1 µM]	.
O=C(CCCCCn1c(=S)[nH]c2ccccc2c1=O)N1CCC2(CC1)OCCO2	7%	-2	8.3µM*	-23	12%	15%
Cc1ccc(O)c(-c2cc(C(=O)Nc3cccnc3)[nH]n2)c1	?	31*	3.7µM*	80*	?	2.9µM*
FC(F)(F)c1cccc(-c2ccc(/C=N/Nc3nncc(-c4ccccc4)n3)o2)c1	.	-1	11%	50	.	34%
COc1ccc2[nH]c(C)c(CCNCc3cn(C)c4ccccc34)c2c1	?	.	8.3µM*	.	?	5.2µM*
COCCn1c(=S)[nH]c2sc3c(c2c1=O)CCC(C)C3 (stereo not drawn)	-20%	-1	26%	3	15%[46.1 µM]	47%
COc1ccc(C)cc1-n1c(SCC(=O)Nc2cccc(C(=O)O)c2)nc2ccccc2c1=O	.	-4	-8%	-8	.	1%
O=C(NCCC1=CCCCC1)c1ccc2c(c1)N(Cc1ccccc1F)C(=O)c1ccccc1S2=O (stereo not drawn)	-27%[46.1 µM]	.	.	.	?	.
COc1cc(N)c(Cl)cc1C(=O)OCC(=O)c1cccs1	2%	19	14%	54*	20%[46.1 µM]	-4%
CCN(CC)S(=O)(=O)c1ccc(N/N=C/c2ccc(O)cc2O)nc1	2.3µM*	-1	2.3µM*	2	3.3µM*	3.7µM*
O=S(=O)(c1ccccc1)N1CCN(Cc2cccc(Cl)c2)CC1	3%	-5	4%	-10	0%	-4%
CCc1cc2c(=O)n(-c3ccccc3)cnc2s1	13%	53*	25%	105*	?	8%
CCc1cccc(CC)c1NC(=S)/C(=C(\[O-])c1ccc(Cl)s1)[n+]1ccccc1	.	8	?	-5	.	?
CC(=O)Nc1cc(OC(C)=O)c2nonc2c1OC(C)=O	?	-2	10µM*	-18	?	5%
CN1C(=O)CC(N2CCN(CCN=CC3=C(O)CC(C)(C)CC3=O)CC2)C1=O (stereo not drawn)	?	8	-11%	19	18%	12µM*
Cc1nnc(SCC(=O)Nc2ncc(S(=O)(=O)c3ccc([N+](=O)[O-])cc3)s2)s1	?	-1	14%	-20	?	32%
Cc1ccc(C(=O)Nc2nnc(-c3ccco3)o2)cc1C	-20%	22*	20%	57*	?	?
COc1cccc(C(=O)OCCN2C(=O)c3ccccc3C2=O)c1OC	14%	8	.	32	-2%	2%
